High-throughput results deposited in PubChem by National Center for Advancing Translational Sciences (NCATS).
AmpC detergent – qHTS Inhibitors of AmpC Beta-Lactamase (assay with detergent); P00811; AmpC hydrolysis of nitrocefin, absorbance 480 nm, 0.01% Triton; Potency, µM (series often up to 114 µM), hits mostly inhibitors; hit rate 0.041% among 370,000; further: nearly all actives have a fitted effect of over 25% in size
Target sequence (P00811 whole entry, looked up): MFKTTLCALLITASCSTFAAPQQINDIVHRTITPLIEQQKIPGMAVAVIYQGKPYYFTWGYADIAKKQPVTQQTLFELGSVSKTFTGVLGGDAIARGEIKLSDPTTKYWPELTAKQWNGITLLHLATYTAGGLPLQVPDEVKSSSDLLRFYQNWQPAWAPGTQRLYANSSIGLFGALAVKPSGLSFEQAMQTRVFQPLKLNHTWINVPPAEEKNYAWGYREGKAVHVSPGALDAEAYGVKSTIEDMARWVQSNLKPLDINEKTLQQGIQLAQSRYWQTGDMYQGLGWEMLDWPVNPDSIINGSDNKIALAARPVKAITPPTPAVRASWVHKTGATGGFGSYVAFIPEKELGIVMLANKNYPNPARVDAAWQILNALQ
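AmpC (5.3 nM in the dispensed reagent) in 20 mM phosphate pH 7.0 with 0.01% (detergent screen) or 0.0001% Triton X-100 was preincubated with compounds for 15 min at room temperature. Nitrocefin was then added from an 800 uM solution, and hydrolysis was followed at 480 nm.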
SARS PLP yeast – qHTS of Yeast-based Assay for SARS-CoV PLP | S. cerevisiae expressing SARS-CoV PLpro, growth rescue | Potency, µM (series often up to 32.9 µM), actives largely listed as activators | hit rate 0.19% among 330,000 | AID 485353, 2010; calls by dose curve; further: nearly all actives have a fitted effect of over 55% in size
AmpC no deterg – qHTS Inhibitors of AmpC Beta-Lactamase (assay without detergent); P00811; AmpC nitrocefin hydrolysis, absorbance 480 nm, 0.0001% Triton; Potency, µM (doses to about 57.1 µM), actives largely listed as inhibitors; hit rate 0.52% among 330,000; AID 485341, 2010; further: nearly all actives have a fitted effect of over 20% in size
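AmpC (5.3 nM in the dispensed reagent) in 20 mM phosphate pH 7.0 with 0.01% (detergent screen) or 0.0001% Triton X-100 was preincubated with compounds for 15 min at room temperature. Nitrocefin was then added from an 800 uM solution, and hydrolysis was followed at 480 nm.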
Pf growth 96h – Primary qHTS for delayed death inhibitors of the malarial parasite plastid, 96 hour incubation. P. falciparum luciferase reporter growth, 96 h. hit rate 6.9% among 320,000. Potency, µM (titrated, usually from 28.7 µM), most hits filed as inhibitors. AID 504834, 2011
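Erythrocytes infected with luciferase-expressing P. falciparum were dispensed at 2% hematocrit and 0.05% parasitemia (final), then incubated with compounds 96 hours at 37 C in 5% CO2. Luminescence after detection reagent addition reported growth.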
Sm TGR block – qHTS Assay for the Inhibitors of Schistosoma Mansoni Peroxiredoxins. purified TGR, DTNB reduction, TNB absorbance 405 nm. AID 485364, 2010. Potency, µM (highest dose often 114 µM), usual class: inhibitors. hit rate 3% among 360,000; further: nearly all actives have a fitted effect of over 60% in size
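First, TGR (20 nM dispensed) and NADPH were mixed with compound. Second, a 15 min room-temperature incubation followed. Third, further NADPH and then DTNB were added to start the reaction. Finally, TNB absorbance was monitored kinetically.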
Pf growth 48h – Primary qHTS for delayed death inhibitors of the malarial parasite plastid, 48 hour incubation; P. falciparum luciferase growth in erythrocytes, 48 h; Potency, µM (doses to about 28.7 µM), actives largely listed as inhibitors; hit rate 5.9% among 310,000; AID 504832, 2011
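Erythrocytes infected with P. falciparum carrying an integrated firefly luciferase reporter (2% hematocrit, 0.1% parasitemia final) were exposed to compounds in RPMI 1640 with 0.5% Albumax at 37 C, 5% CO2. Growth inhibition was scored as reduced luminescence.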
Numbers stand for hits; . = inactive; ? = inconclusive; / = no result shown. Compounds with a hit are over-represented: about 12% of the library has one in this group of screens. Unless noted, the call rests on the fitted dose curve; in most records, active means well fitted curve in the direction sought with a large enough effect; inconclusive means small, poorly fitted or top-dose-only effect, or another doubt; inactive means no such curve, though single readings can be large; an effect the other way counts as inactive or inconclusive.

SMILES	AmpC detergent	SARS PLP yeast	AmpC no deterg	Pf growth 96h	Sm TGR block	Pf growth 48h
O=S(=O)(c1ccc(N2CCN(S(=O)(=O)c3ccc4c(c3)OCCO4)CC2)nc1)N1CCCC1	?	.	.	.	.	13.1µM
COc1cc2cnc(-c3ccccc3)c(-c3ccc(C#N)cc3)c2cc1OC	.	.	.	?	.	2.3µM
CCc1ccc(CNC(=O)CCN2C(=O)COc3ccccc32)cc1	.	/	/	/	.	/
COc1cccc(C(=O)NCCc2csc(-c3cccc(F)c3)n2)c1OC	.	/	/	/	.	/
CCC1NC(C(=O)O)Cc2c1[nH]c1ccccc21 (centres undefined)	.	.	.	.	40µM	.
Clc1ccc2c(NCc3ccccc3)ccnc2c1	.	.	.	?	.	?
O=C1CC(N2CCC(O)CC2)C(=O)N1c1ccc(Br)cc1 (centres undefined)	.	.	.	.	56.2µM	.
COc1ccc(-c2sc3ccc(N4CCOCC4)cc3c2-c2ccc(OC)c(F)c2)cc1	?	.	.	6.6µM	.	15µM
Nc1ccc2c(c1)C/C(=C/c1ccco1)C2=O	.	.	.	.	16µM	.
CC1(C)Cc2c(C#N)c(N3CCOCC3)nc(-c3ccccc3)c2CO1	.	.	.	?	.	10.4µM
O=C(N/N=C/c1cc(O)ccc1Br)c1cccnc1	?	.	.	.	.	13µM
COc1cccc(CNc2nc3ccccc3c3nc(-c4cccc(C)c4)nn23)c1	.	/	/	/	.	/
COC(=O)c1ccc(Oc2nc(C)cc(Oc3ccccc3)n2)cc1	.	.	.	.	.	?
C=C(C)Cn1c(=O)c2c(nc3n2CCN3c2cccc(Cl)c2C)n(C)c1=O	.	.	.	?	.	9.3µM
O=C(c1ccc(Cn2cc(Cl)cn2)cc1)N1CCN(c2ccccc2)CC1	.	/	/	7.4µM	.	.
C=C(C)COc1ccc(-c2[nH]ncc2-c2ccccc2OC)c(O)c1	?	.	.	.	.	3.3µM
CCN1CCN(C(c2ccccc2Cl)c2c(O)cc(C)n(Cc3ccco3)c2=O)CC1 (centres undefined)	.	/	/	/	4µM	/
c1ccc(CN2CCOCC2)cc1	.	?	.	/	.	.
CCC(C(=O)N1CCN(S(=O)(=O)c2ccc(F)cc2)CC1)c1ccccc1 (centres undefined)	?	.	.	?	.	?
O=C1CCN(Cc2ccccc2)N1	.	.	.	.	.	.
COc1cccc(/C(C)=N/N=C(\C)c2cccc(OC)c2)c1	?	.	.	.	.	.
Cc1ccc(/C=C/c2onc(C)c2S(=O)(=O)N2CCC(C(=O)N(CCC(C)C)Cc3ccco3)CC2)cc1	.	/	/	/	.	/
COc1ccc(NC(=O)CSc2nnc(-c3ccco3)c(-c3ccco3)n2)cc1OC	.	.	.	.	5.62µM	.
O=C(Cn1c(=O)n(Cc2nc(-c3ccccc3)no2)c(=O)c2ccccc21)Nc1cccc(C(F)(F)F)c1	.	/	/	/	.	/
Cc1sc2nc(CSc3ccccc3)nc(NCCN(C)C)c2c1C	?	.	.	5.9µM	.	?
SMILES	AmpC detergent	SARS PLP yeast	AmpC no deterg	Pf growth 96h	Sm TGR block	Pf growth 48h
CCC1Sc2ccc(S(=O)(=O)N3CCN(c4ccccc4)CC3)cc2NC1=O (centres undefined)	.	.	.	10µM	.	?
O=C(O)CSCC(=O)N1CCN(c2cc(C(F)(F)F)nc3ccccc23)CC1	.	.	.	.	.	.
Cc1cc2nc(-c3ccc(SCc4ccc(C#N)cc4)nc3)[nH]c2cc1C	?	.	.	7.4µM	.	?
O=C(O)Cc1sc(Nc2ccccc2)nc1-c1ccc(Cl)cc1	.	.	.	.	45µM	.
Cc1nnc(SCC(=O)c2ccc(S(=O)(=O)N3CCOCC3)cc2)n1-c1ccccc1	.	.	.	.	?	?
Cc1c(C=O)c2ccccc2n1CC(=O)NCc1ccc2c(c1)OCO2	.	.	.	.	.	.
Cc1cc(C)nc(N2CCCC(CCC(=O)NCc3ccc(F)c(F)c3)C2)n1 (centres undefined)	.	.	.	.	.	.
CSc1ccc(-c2sc(Nc3ccccc3)n[n+]2-c2ccccc2)cc1	.	.	.	1.9µM	.	?
O=C(Nc1cccc(-c2cccc(F)c2)c1)C1CCN(CC2CCOC2)CC1 (centres undefined)	.	.	.	.	.	?
N/C(Cc1ccccc1)=N\OC(=O)c1cccc2ccccc12	.	.	.	4.7µM	.	3.3µM
Cc1cc(NC(=O)CSc2nnc3ccc(-c4ccc(F)cc4)nn23)no1	.	.	.	.	.	.
Cc1cc(C)n(-c2ccc(C(=O)O)cc2)n1	.	.	.	1.85µM	.	.
O=C(Cn1c(=O)n(-c2ccccc2)c(=O)c2c3c(sc21)CCCC3)Nc1ccccc1	.	/	/	/	.	/
COCCCN1CC(=O)N2C(c3cccc(OC)c3)c3[nH]c4ccccc4c3C[C@H]2C1=O (some centres undefined)	.	.	.	?	.	?
COc1cccc(N2CC(C(=O)Nc3ccc(C(=O)OC(C)C)cc3)CC2=O)c1 (centres undefined)	.	.	.	.	.	?
Fc1ccccc1CN1CCN(c2ncccn2)CC1	?	.	.	.	.	.
COc1ccc(NC(=O)N(CCN2CCCC2)Cc2cc3cc(OC)c(OC)cc3[nH]c2=O)cc1	.	.	.	?	.	9.28µM
COc1cccc2c1c(NC(=O)c1cc(C)on1)nn2C	.	.	.	.	.	.
Cc1ccc(CN2CCC(n3nccc3NC(=O)c3ccccc3C)CC2)o1	?	/	.	2.1µM	.	.
COC(=O)c1cnn2c3c(c(C)nc12)CCCC3	.	.	.	0.93µM	.	.
CCN(CC(=O)Nc1ccc(C)c(S(=O)(=O)N2CCOCC2)c1)Cc1ccccc1	?	.	.	?	.	12µM
COC(=O)c1ccccc1S(=O)(=O)N1Cc2cc([N+](=O)[O-])ccc2Oc2ccccc21	.	.	.	/	.	.
CCCCc1cc(O)c(CCCC)c(O)c1	.	.	.	.	.	?
CCOc1ccccc1N(CC(=O)NCCSc1ccccn1)S(=O)(=O)c1ccccc1	.	.	.	?	.	14.7µM
CC(=O)Nc1ccc(S(=O)(=O)N2CCSC2C(=O)O)cc1 (centres undefined)	.	.	.	12µM	.	/
